Compound activity: PubChem, National Center for Advancing Translational Sciences (NCATS)
A selection: hits, their analogues and other compounds. The true share with any hit is near 6%.
D1 ag – activates the human D1 dopamine receptor | HEK293 T-REx D1 cells, calcium flux, agonist mode | activation, % at 2 µM | 360,000 compounds, 1% hits | AID 504660; in the data active = activation above about 30%; also: 0% is about no effect
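Agonism was scored from calcium flux recorded over 180 s (1 read/s) after pintool compound addition, following a 10-cycle baseline. Cells were inducible force-coupled HEK293 TREx D1, plated overnight at 30 C and loaded with no-wash calcium dye.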
D1 antag – antagonists of human D1 dopamine receptor; activity change, negative = inhibition, % at 10 µM; AID 504652; P21728; HEK293 TREx D1 cells, calcium flux, dopamine EC80; active compounds read low; 360,000 compounds, 3.2% hits; in the data active = activity change below about -30%; also: % is scaled to controls: 0 for no effect and ±100 for the full control effect
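Compound effects on dopamine-evoked calcium signalling were measured in tetracycline-induced HEK293 Trex D1 cells. Dopamine at EC80 followed a 180 s compound pre-read, and fluorescence was tracked kinetically for 180 s more.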
DRD3 agonist – agonists of human D3 dopamine receptor. P35462. D3R DiscoveRx beta-arrestin cells, luminescence, 90 min. max activation, %. 410,000 compounds, 0.58% hits; in the data active = max activation above about 30%; also: 0% is about no effect
Target sequence (P35462 whole entry, looked up): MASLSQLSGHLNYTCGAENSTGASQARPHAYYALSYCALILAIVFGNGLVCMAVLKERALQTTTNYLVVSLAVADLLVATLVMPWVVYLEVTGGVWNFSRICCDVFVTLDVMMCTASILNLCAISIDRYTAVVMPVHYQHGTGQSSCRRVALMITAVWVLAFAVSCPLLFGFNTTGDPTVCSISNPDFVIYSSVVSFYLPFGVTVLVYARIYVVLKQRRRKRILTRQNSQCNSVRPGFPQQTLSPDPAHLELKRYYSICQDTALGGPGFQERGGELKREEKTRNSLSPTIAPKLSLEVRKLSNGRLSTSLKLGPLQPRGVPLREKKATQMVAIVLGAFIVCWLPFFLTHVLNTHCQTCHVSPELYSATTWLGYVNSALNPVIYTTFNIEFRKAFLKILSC
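Cells at 1500/well, incubated overnight, then treated with pinned compounds (dopamine as control) for 90 min at 37 degrees C. DiscoveRx reagent added for 30 - 60 minutes at room temperature; luminescence read.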
DRD3 antagonist – antagonists of human D3 dopamine receptor. P35462. D3R cells, DiscoveRx beta-arrestin luminescence, antagonist mode; active compounds read low. max response, negative = inhibition, %. 360,000 compounds, 2.5% hits; in the data active = max response below about -50%; also: % is scaled to controls: 0 for no effect and ±100 for the full control effect
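Cells expressing the human receptor were seeded at 1500 cells/well, incubated overnight at 37 degrees C in 5% CO2, then exposed to library compounds with dopamine controls for 90 minutes at 37 degrees C before luminescent detection.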
D1 potentiator – potentiators of human D1 dopamine receptor; 360,000 compounds, 0.036% hits; HEK293 TREx D1 cells, calcium flux, dopamine EC20 potentiation; AID 504651; P21728; potentiation, % at 10 µM; in the data active = potentiation above about 30%; also: 0% is about no effect
* hit, by the source's call; ! = not active in a repeat.

What do the screens show for `CCOc1ccccc1NC(=O)Cn1ncc2c([nH]c3ccccc32)c1=O`?
D1 ag: 3; D1 antag: -30*; DRD3 agonist: -9; D1 potentiator: -4

How did Cc1ccc(Nc2c3c(nc4nncn24)CCC3)cc1C do in these assays?
D1 ag: 2; D1 antag: 2; DRD3 agonist: -12; D1 potentiator: 3

Results for Nc1nc2n(n1)C(c1cccs1)CC(c1ccccc1)N2 (stereo not drawn) ?
D1 ag: 5; D1 antag: -4; DRD3 agonist: 2; DRD3 antagonist: -64*; D1 potentiator: -4

How did Cc1nn2c(=O)cc(COc3ccc(/C=C(\C#N)C(=O)Nc4ccc(F)cc4)cc3)nc2s1 do in these assays?
D1 ag: 0; D1 antag: -12; DRD3 agonist: 78*; D1 potentiator: -1

How did CCOc1ccc(S(=O)(=O)N2CCN(c3cccc(C(F)(F)F)c3)CC2)cc1OCC do in these assays?
D1 ag: 4; D1 antag: -10; DRD3 agonist: -7; D1 potentiator: -1

What do the screens show for `CCOC(=O)c1ccc(NC(=O)NCCc2cnc[nH]2)cc1`?
D1 ag: 3; D1 antag: 5; DRD3 agonist: -13; DRD3 antagonist: -18; D1 potentiator: -2

Results for S=c1[nH]cnc2scc(-c3ccc(Cl)cc3)c12 ?
D1 ag: 2; D1 antag: -9; DRD3 agonist: -10; DRD3 antagonist: 1; D1 potentiator: 0

What do the screens show for `CN(CCc1cnn(C)c1)Cc1nc(Cc2ccccc2)no1`?
D1 ag: 0; D1 antag: -11; DRD3 agonist: 13; DRD3 antagonist: 4; D1 potentiator: 0

What do the screens show for `COc1cc(NC(=O)c2ccc(F)cc2)ccc1NC(=O)c1cc2ccccc2o1`?
D1 ag: 1; D1 antag: -33*; DRD3 agonist: -5; DRD3 antagonist: 9; D1 potentiator: -9

What do the screens show for `CCCCC(=O)N(Cc1ccc(-c2ccccc2-c2nn[nH]n2)cc1)[C@@H](C(=O)O)C(C)C`?
DRD3 agonist: -9

Results for CCCCC(=NCCc1c(C)[nH]c2ccc(OC)cc12)C1=C(O)CC(c2ccccc2)CC1=O (stereo not drawn) ?
D1 ag: 6; D1 antag: -34*; DRD3 agonist: -2; DRD3 antagonist: -22; D1 potentiator: 10

Results for CCCCNC(=O)c1ccc2nc(CC)c(N(CCC(C)C)CCN(C)C)n2c1 ?
DRD3 agonist: -12; DRD3 antagonist: 16

Results for Cc1cccc(-c2nc3c(C#N)c[nH]n3c2NC2CCCCC2)c1 ?
D1 ag: 3; D1 antag: 1; DRD3 agonist: 1; D1 potentiator: -1

How did COc1ccc(S(=O)(=O)N(CCCN2CCOCC2)Cc2cccc3ccccc23)cc1 do in these assays?
D1 ag: 14; D1 antag: -8; DRD3 agonist: -20; DRD3 antagonist: -85*; D1 potentiator: -3

What do the screens show for `Cc1ccccc1C(=O)Nc1c(C)nc2ccccn2c1=O`?
D1 ag: 2; D1 antag: 12; DRD3 agonist: -15; D1 potentiator: -1

Results for Cc1ccc(NC(=O)c2cc(-c3cccs3)nc3ccccc23)c(C)c1 ?
D1 ag: 8; D1 antag: 3; DRD3 agonist: 6; D1 potentiator: -3

What do the screens show for `CCOc1ccc(NS(=O)(=O)c2ccc3[nH]c4c(c3c2)CCCC4)cc1`?
D1 ag: 0; D1 antag: -52*; DRD3 agonist: 7; D1 potentiator: 1

How did Nc1nc(-c2ccco2)c(-c2ccco2)s1 do in these assays?
D1 ag: 3; D1 antag: -6; DRD3 agonist: -12; DRD3 antagonist: -58*; D1 potentiator: 5

Results for CCN1CCN(Cc2ccc(NC(=O)c3ccc(C)c(NC(=O)C(=O)c4c[nH]c5ccccc45)c3)cc2C(F)(F)F)CC1 ?
D1 ag: 4; D1 antag: -14; DRD3 agonist: -13; DRD3 antagonist: -72*!; D1 potentiator: -6

What do the screens show for `COc1ccc(-c2csc(NC(=O)C3CCCCN3S(=O)(=O)c3ccccc3)n2)cc1` (stereo not drawn)?
D1 ag: 2; D1 antag: -37*; DRD3 agonist: -3; DRD3 antagonist: -18; D1 potentiator: -4

Results for Cc1onc(-c2ccccc2)c1C(=O)c1c[nH]c(C(=O)NCc2ccncc2)c1 ?
D1 ag: -1; D1 antag: -89*; DRD3 agonist: 2; DRD3 antagonist: 4; D1 potentiator: -4
